Compound activity as filed in PubChem BioAssay.
HCV inhibitor = qHTS Assay for Inhibitors of Hepatitis C Virus (HCV); Huh7.5.1 HCVcc-Cre infection, luciferase reporter, 44 h; AID 651820, 2012; 340,000 tested, 3.4% active; Potency, µM (doses to about 41.8 µM), actives largely listed as inhibitors; active means well fitted inhibition curve with a large enough effect; inconclusive means small, poorly fitted or top-dose-only effect, or another doubt; inactive means no such curve, though single readings can be large or run the other way
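Infectious HCV cell culture screen: compound-treated cells (1,000/well, pre-plated 4 h) are infected with HCVcc-Cre at roughly 0.5 moi and grown 44 h. Infection is quantified by luciferase signal after 15 min substrate incubation at room temperature.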
FMDV inh = High Throughput Screening for Foot and Mouth Disease Virus Antivirals. FMDV antiviral cell-based qHTS. Potency, µM (titrated, usually from 57.9 µM), most hits filed as inhibitors. 410,000 tested, 1.2% active. AID 1159524, 2015; calls by dose curve; tested in HEK293T cells; further: read-out not given here; nearly all actives have a fitted effect of over 45% in size
MARV entry inh = qHTS for inhibitors of binding or entry into cells for Marburg Virus; 300,000 tested, 1.8% active; Potency, µM (doses to about 37.8 µM), most hits filed as inhibitors; AID 540276, 2011; Marburg virus pseudotyped entry inhibition, cell reporter; calls by dose curve; tested in HEK293 cells
HCMV antiviral = qHTS Assay for inhibitors of the human cytomegalovirus (HCMV); HFF cells, HCMV-luciferase reporter, 72 h; stronger effect = lower value; activity change, negative = inhibition, % at 57.5 µM; 410,000 tested, 4.5% active; AID 1259415, 2018; in the data active means activity change below about -60%; inconclusive means no clear call, values can overlap the other calls; inactive means above about -39%
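Human foreskin fibroblasts infected with luciferase-reporter HCMV at MOI 1 PFU/cell, compounds at two doses. Luciferase measured 72 h post infection; normalized to buffer-only basal and Salinomycin (10uM) controls.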
Lassa entry inh = qHTS for Inhibitors of binding or entry into cells for Lassa Virus; AID 540256, 2011; Lassa virus pseudotype entry inhibition, cell reporter; Potency, µM (top dose mostly 37.9 µM), most hits filed as inhibitors; 300,000 tested, 1.2% active; calls by dose curve; tested in HEK293 cells; further: nearly all actives have a fitted effect of over 50% in size
Large screens that a line does not name were inactive. Rows were chosen to be rich in hits. Some 7.9% of all compounds tested hit in one or more screens of this group.

O=C(Nc1cccc(S(=O)(=O)N2CCCCC2)c1)C1COc2ccccc2O1 (stereo not given)	HCV inhibitor 10µM (no result: MARV entry inh, Lassa entry inh)
O=S(=O)(c1ccc(NC(=S)N2CCN(c3ccc(O)cc3)CC2)cc1)N1CCOCC1	HCV inhibitor inconclusive, HCMV antiviral -63.4
COc1cc(NC(=S)NCCc2ccc(S(N)(=O)=O)cc2)c(OC)cc1Cl	HCMV antiviral -61 (no result: MARV entry inh, Lassa entry inh)
C=CCn1cc(C(=O)N2CCN(c3ccccc3)CC2)c(=O)c2cc(S(=O)(=O)N3CCCC3)ccc21	none (no result: MARV entry inh, Lassa entry inh)
Cn1c(=O)c2c(-c3ccc(Cl)cc3)ccnc2n(C)c1=O	none (no result: HCV inhibitor)
CC(C)(CO)NCc1c(OCc2ccc(Cl)cc2)ccc2ccccc12	MARV entry inh inconclusive, Lassa entry inh 2.51µM
CCOC(=O)c1c(NC(=O)COC(=O)c2cccc([N+](=O)[O-])c2)sc(C(=O)N(C)C)c1C	HCMV antiviral inconclusive (no result: HCV inhibitor, MARV entry inh, Lassa entry inh)
COc1ccc(C2=[N+](C)CCn3cccc32)c(OC)c1	FMDV inh inconclusive, MARV entry inh inconclusive, HCMV antiviral -96.3, Lassa entry inh inconclusive
O=C(Cc1ccsc1)NCc1ccccc1F	none
Cc1scc(C(=O)N/N=C/c2ccc([N+](=O)[O-])o2)c1C	HCMV antiviral -100.1 (no result: HCV inhibitor, FMDV inh, MARV entry inh, Lassa entry inh)
O=[N+]([O-])c1ccc(-c2ccc(/C=N/Nc3nc(N4CCCCC4)nc(N4CCCCC4)n3)o2)cc1	HCMV antiviral inconclusive
Cc1ccc(-c2nnc(N3CCOCC3)c3ccccc23)cc1S(=O)(=O)NCC1CCCO1 (stereo not given)	HCMV antiviral -94.6
OCCNc1ncnc2c1c(-c1ccccc1)c(-c1ccccc1)n2Cc1ccco1	HCV inhibitor inconclusive, MARV entry inh inconclusive, HCMV antiviral -63, Lassa entry inh inconclusive
Cc1cccc(-c2cccc(NC(=O)C3CCCN(C(=O)c4cccnc4)C3)c2)c1 (stereo not given)	HCV inhibitor inconclusive, HCMV antiviral inconclusive (no result: MARV entry inh, Lassa entry inh)
COc1ccc(CCN2C(=O)CC(NNC(=O)c3ccccc3Br)C2=O)cc1 (stereo not given)	HCMV antiviral -65
O=C1NC(=S)N/C1=C/c1cc2c(cc1[N+](=O)[O-])OCO2	HCMV antiviral -80.0 (no result: MARV entry inh, Lassa entry inh)
CC(=O)c1ccc(NC(=O)CN(C)S(=O)(=O)c2cnc[nH]2)cc1	none (no result: HCV inhibitor)
COc1ccc(CCNC(=O)CCCn2c(=O)c3ccccc3n(CC(=O)Nc3c(C)cc(C)cc3C)c2=O)cc1OC	none (no result: HCV inhibitor)
Cc1ccc(Cc2c(-c3ccco3)nc3c4ccccc4ccn23)cc1	none (no result: HCV inhibitor, MARV entry inh, Lassa entry inh)
CN(C)c1cccc(C(=O)Nc2nc3ccccc3[nH]2)c1	MARV entry inh inconclusive, Lassa entry inh inconclusive
COc1ccc(-n2nc3c(c2NC(=O)C(C)Cl)CSC3)cc1 (stereo not given)	none (no result: MARV entry inh, Lassa entry inh)
Cc1c(C(=O)N(C)Cc2cscn2)sc2ncnc(NC[C@H]3CCc4ccccc4O3)c12	none (no result: HCV inhibitor, MARV entry inh, HCMV antiviral, Lassa entry inh)
N#CC(=C(O)COC(=O)Cc1c[nH]c2ccccc12)c1nc2ccccc2[nH]1	none
O=C(O)CC(NS(=O)(=O)c1ccc(Br)s1)c1ccccc1 (stereo not given)	none (no result: HCV inhibitor, MARV entry inh)
O=C(c1cccs1)N1CCCC(N2CCN(c3cccc(C(F)(F)F)c3)CC2)C1 (stereo not given)	HCV inhibitor inconclusive, FMDV inh inconclusive, Lassa entry inh inconclusive
COc1ccc(N2CCN(c3ncnc4c3cnn4-c3ccc(C)cc3C)CC2)cc1	FMDV inh inconclusive
O=C(NCc1ccc(F)cc1)c1ccc2c(Cl)c3c(nc2c1)CCCC3	MARV entry inh inconclusive, HCMV antiviral -73 (no result: HCV inhibitor)
CCn1cc(C(=O)NCCCN2CCCC2)c(=O)c2cc(S(=O)(=O)N3CCc4ccccc4C3)ccc21	HCV inhibitor 14µM, MARV entry inh inconclusive
Cc1cc(C)cc(NC(=O)Cn2c(=O)oc3cc(S(=O)(=O)N4CCC(C)CC4)ccc32)c1	HCMV antiviral -68.5 (no result: Lassa entry inh)
NCCOc1ccccc1-c1ccccc1	none
CSCCC(NS(=O)(=O)c1ccc(C)cc1)C(=O)N1CCN(C(C)=O)CC1 (stereo not given)	HCMV antiviral inconclusive
COc1ccc(NS(=O)(=O)c2cccc(NC(=O)NC3CCCCC3)c2)cc1	HCV inhibitor inconclusive, MARV entry inh inconclusive, HCMV antiviral -60.0, Lassa entry inh 2µM
Nc1nc(=S)c2ncn([C@@H]3O[C@H](CO)[C@@H](O)[C@H]3O)c2[nH]1	HCV inhibitor 2.2µM, HCMV antiviral -89 (no result: MARV entry inh, Lassa entry inh)
Cc1ccsc1C(=O)N1CCCC(N2CCN(c3cccc(Cl)c3)CC2)C1 (stereo not given)	HCV inhibitor inconclusive, FMDV inh inconclusive, HCMV antiviral -64 (no result: MARV entry inh, Lassa entry inh)
CCOc1ccccc1OCCCC(=O)N(C)CC(=O)Nc1cc(C)ccc1C	HCMV antiviral -70
COc1ccc(C(=O)O/N=C(\N)c2ccncc2)cc1OC	MARV entry inh inconclusive, Lassa entry inh inconclusive
Cc1ccc(S(=O)(=O)c2nnn(CC(=O)Nc3ccccc3C)c2N)cc1C	none (no result: HCV inhibitor)
Cc1cccc(Nc2ncnc(N)c2[N+](=O)[O-])n1	HCMV antiviral -79
N#CCCn1c(=O)c(-c2ccc(F)cc2)nc2cnc(OCc3ccccc3)nc21	none (no result: HCV inhibitor, MARV entry inh, HCMV antiviral, Lassa entry inh)
CS(=O)(=O)N1CCN(c2ccc(NC(=S)NC(=O)c3ccccc3[N+](=O)[O-])cc2)CC1	HCV inhibitor 13µM, FMDV inh inconclusive, Lassa entry inh inconclusive
Cc1ccc(CNCc2c(C(=O)O)n(Cc3ccccc3C)c3cc(C)ccc23)cc1	FMDV inh inconclusive (no result: HCV inhibitor, MARV entry inh)
Cc1ccc2nc(NNC(=O)c3ccc(S(=O)(=O)N4CCc5ccccc5C4)cc3)sc2c1	HCV inhibitor 2.51µM, FMDV inh inconclusive, MARV entry inh inconclusive, HCMV antiviral -99.1, Lassa entry inh inconclusive
O=C(CCN1C(=O)C2CC=CCC2C1=O)OCC(=O)c1ccc(F)cc1 (stereo not given)	HCMV antiviral -76 (no result: MARV entry inh, Lassa entry inh)
Cc1cccc(NC(=O)Cn2c(=O)c3cccn3c3ccccc32)c1C	Lassa entry inh inconclusive (no result: HCV inhibitor, MARV entry inh)
CC(C)N(C(=O)[C@H]1C[C@H](CC(=O)NCCN2CCOCC2)C(=O)N2CCc3c([nH]c4ccc(Cl)cc34)[C@]12C)C(C)C	HCV inhibitor inconclusive (no result: MARV entry inh, Lassa entry inh)
Cc1occc1-c1nnc(SCC(=O)Nc2nc(C(C)(C)C)cs2)o1	HCV inhibitor inconclusive, MARV entry inh inconclusive, HCMV antiviral -69
Cc1cc(NC(=O)COC(=O)c2cc([N+](=O)[O-])ccc2N2CCOCC2)ccc1Br	HCV inhibitor 7.1µM, FMDV inh 32µM, MARV entry inh inconclusive, Lassa entry inh inconclusive
C=CCn1c(C)c(/C=C/c2cc[n+](C)cc2)c2ccccc21	HCV inhibitor inconclusive, FMDV inh inconclusive, MARV entry inh 2.8µM, HCMV antiviral -96, Lassa entry inh inconclusive
